Assay results published in PubChem BioAssay (NCI).
Compounds without any hit were thinned out: in the full panel of roughly 83,000, 20% have a hit.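 Single-concentration screen, 48 h exposure, 96-well plates. Endpoint: percent growth. Below 10 = active.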 The source made the active and inactive calls.

Legend:
Experiment in all cases: NCI-60 one-dose screen, 48 h (100 = growth as untreated, 0 = no growth, -100 = all killed)
Details in all cases: 10 µM unless noted
HCT-15 colon = test system: HCT-15 colon
HT29 colon = test system: HT29 colon
SNB-75 CNS = test system: SNB-75 CNS
SNB-19 CNS = test system: SNB-19 CNS
U251 CNS = test system: U251 CNS
PC-3 prostate = test system: PC-3 prostate
SK-MEL-5 melanoma = test system: SK-MEL-5 melanoma
UACC-62 melanoma = test system: UACC-62 melanoma
LOX IMVI melanoma = test system: LOX IMVI melanoma
SK-MEL-28 melanoma = test system: SK-MEL-28 melanoma
SK-MEL-2 melanoma = test system: SK-MEL-2 melanoma
EKVX NSCLC = test system: EKVX NSCLC
SN12C renal = test system: SN12C renal
UO-31 renal = test system: UO-31 renal
TK-10 renal = test system: TK-10 renal
ACHN renal = test system: ACHN renal
CAKI-1 renal = test system: CAKI-1 renal
A498 renal = test system: A498 renal
CCRF-CEM leukemia = test system: CCRF-CEM leukemia
MOLT-4 leukemia = test system: MOLT-4 leukemia

Measured: growth

O=C(CN1C(=O)S/C(=C\C(Cl)=C\c2ccccc2)C1=O)NC1CCS(=O)(=O)C1 (stereo not given)
inactive: HCT-15 colon 15.7% | HT29 colon 53.5% | SNB-75 CNS 57.8% | SNB-19 CNS 86.8% | U251 CNS 81.6% | PC-3 prostate 80.9% | SK-MEL-5 melanoma 84.5% | UACC-62 melanoma 72.1% | LOX IMVI melanoma 14.2% | SK-MEL-28 melanoma 74.9% | SK-MEL-2 melanoma 85% | EKVX NSCLC 82.4% | SN12C renal 79.7% | UO-31 renal 65.6% | TK-10 renal 64% | ACHN renal 46.8% | CAKI-1 renal 78.1% | A498 renal 99.7% | CCRF-CEM leukemia 12.3% | MOLT-4 leukemia 40.7%

O=C(/C=C/c1ccccc1Cl)c1cccc(OCCCCOc2cccc(C(=O)/C=C/c3ccccc3Cl)c2)c1
inactive: HCT-15 colon 103% | HT29 colon 96.9% | SNB-75 CNS 86% | SNB-19 CNS 100% | U251 CNS 90.3% | PC-3 prostate 91.1% | SK-MEL-5 melanoma 99.5% | UACC-62 melanoma 85.5% | LOX IMVI melanoma 102% | SK-MEL-28 melanoma 99.7% | SK-MEL-2 melanoma 110% | EKVX NSCLC 107% | SN12C renal 95.8% | UO-31 renal 83.9% | TK-10 renal 118% | ACHN renal 98.4% | CAKI-1 renal 93.4% | A498 renal 109% | CCRF-CEM leukemia 91.8% | MOLT-4 leukemia 93.9%

O=C(C1=Cc2cc3ccccc3n2Cc2cnnn21)c1ccc(F)cc1
inactive: HCT-15 colon 95.8% | HT29 colon 112% | SNB-75 CNS 86.2% | SNB-19 CNS 94.1% | U251 CNS 98.2% | PC-3 prostate 92.3% | SK-MEL-5 melanoma 96% | UACC-62 melanoma 90.9% | LOX IMVI melanoma 98.8% | SK-MEL-28 melanoma 105% | SK-MEL-2 melanoma 103% | EKVX NSCLC 96.2% | SN12C renal 97.6% | UO-31 renal 88.6% | TK-10 renal 107% | ACHN renal 103% | CAKI-1 renal 90.9% | A498 renal 79.9% | CCRF-CEM leukemia 97.8% | MOLT-4 leukemia 89%

Ic1ccc(Nc2nc3nonc3nc2Nc2ccc(I)cc2)cc1
active: HCT-15 colon -11.5% | HT29 colon 0.391% | U251 CNS 6.94% | PC-3 prostate 4.36% | SK-MEL-5 melanoma -81.2% | UACC-62 melanoma -28.2% | LOX IMVI melanoma -3.56% | SK-MEL-2 melanoma -55.2% | EKVX NSCLC 4.77% | SN12C renal 7.43% | UO-31 renal -0.338% | TK-10 renal 2.2% | ACHN renal 4.88% | CAKI-1 renal 7.67% | A498 renal -22% | CCRF-CEM leukemia -1.76% | MOLT-4 leukemia -29%
inactive: SNB-75 CNS 24.7% | SNB-19 CNS 22.4% | SK-MEL-28 melanoma 12.2%

C=C1C(=O)O[C@H]2[C@H]1CC/C(COC(=O)C(=O)c1c[nH]c3ccc(Cl)cc13)=C\CC[C@@]1(C)O[C@@H]21
active: HCT-15 colon -58.4% | HT29 colon -52.7% | SNB-75 CNS -97% | SNB-19 CNS -71.6% | U251 CNS -93.1% | PC-3 prostate -74.4% | SK-MEL-5 melanoma -97.6% | UACC-62 melanoma -81.8% | LOX IMVI melanoma -92.7% | SK-MEL-28 melanoma -72.4% | SK-MEL-2 melanoma -58.9% | EKVX NSCLC -73.6% | SN12C renal -86.8% | UO-31 renal -94.4% | TK-10 renal -96.4% | ACHN renal -84.3% | CAKI-1 renal -87.5% | A498 renal -87.4% | CCRF-CEM leukemia -41.3% | MOLT-4 leukemia -12.4%

C(=C(\C1=NCCN1)n1ccc2ccccc21)/c1ccccc1
inactive: HCT-15 colon 99.6% | HT29 colon 103% | SNB-75 CNS 80.7% | SNB-19 CNS 99.9% | U251 CNS 94.6% | PC-3 prostate 95.5% | SK-MEL-5 melanoma 98.3% | UACC-62 melanoma 93.5% | LOX IMVI melanoma 93.3% | SK-MEL-28 melanoma 106% | SK-MEL-2 melanoma 106% | EKVX NSCLC 92.8% | SN12C renal 98.3% | UO-31 renal 62.4% | TK-10 renal 89.2% | ACHN renal 95.9% | CAKI-1 renal 80.7% | A498 renal 102% | CCRF-CEM leukemia 100% | MOLT-4 leukemia 97.8%

CS(=O)(=O)c1ccc(-c2nc3ccccc3n2CC(=O)N/N=C/c2ccccc2)cc1
inactive: HCT-15 colon 100% | HT29 colon 88.5% | SNB-75 CNS 96.5% | SNB-19 CNS 107% | U251 CNS 109% | PC-3 prostate 96.9% | SK-MEL-5 melanoma 100% | UACC-62 melanoma 94.4% | LOX IMVI melanoma 107% | SK-MEL-28 melanoma 103% | SK-MEL-2 melanoma 99.7% | EKVX NSCLC 92.9% | SN12C renal 108% | UO-31 renal 76.3% | TK-10 renal 103% | ACHN renal 101% | CAKI-1 renal 89.4% | A498 renal 111% | CCRF-CEM leukemia 104% | MOLT-4 leukemia 117%

N#CSc1c[nH]c2ccc(/C=C/C(=O)/C=C(O)/C=C/c3ccc4[nH]cc(SC#N)c4c3)cc12
inactive: SNB-75 CNS 51.9% | SNB-19 CNS 46.2% | PC-3 prostate 12% | SK-MEL-5 melanoma 41.2% | UACC-62 melanoma 26.3% | SK-MEL-28 melanoma 31.8% | SK-MEL-2 melanoma 34.2% | EKVX NSCLC 28.8% | SN12C renal 18.4% | CAKI-1 renal 11.9% | A498 renal 90.5%
active: HCT-15 colon -31% | HT29 colon -10.1% | U251 CNS 7.38% | LOX IMVI melanoma -75.8% | UO-31 renal -40.1% | TK-10 renal 8.11% | ACHN renal 0.691% | CCRF-CEM leukemia 2.04% | MOLT-4 leukemia -28.2%

Cc1cccc(N2C(=O)/C(=C/C(Cl)=C/c3ccc([N+](=O)[O-])cc3)SC2=S)c1C
active: HCT-15 colon -20.3% | HT29 colon -7.89% | SNB-75 CNS -19.1% | U251 CNS 4.72% | PC-3 prostate 8.37% | SK-MEL-5 melanoma -33.4% | UACC-62 melanoma 0.485% | LOX IMVI melanoma -70.4% | EKVX NSCLC -3.56% | SN12C renal -13.4% | UO-31 renal -72.6% | TK-10 renal -9.69% | ACHN renal -84.1% | CCRF-CEM leukemia 3.24% | MOLT-4 leukemia 5.73%
inactive: SNB-19 CNS 26.3% | SK-MEL-28 melanoma 24.2% | SK-MEL-2 melanoma 64% | CAKI-1 renal 35.7% | A498 renal 61.1%

N#Cc1c(-c2ccccc2)nc2c(c(-c3ccc(Cl)cc3)nn2-c2ccccc2)c1-c1ccc([N+](=O)[O-])cc1
inactive: HCT-15 colon 99.4% | HT29 colon 93.5% | SNB-75 CNS 88.3% | SNB-19 CNS 90.9% | U251 CNS 95.3% | PC-3 prostate 88.7% | SK-MEL-5 melanoma 99.2% | UACC-62 melanoma 86.5% | LOX IMVI melanoma 94.7% | SK-MEL-28 melanoma 102% | SK-MEL-2 melanoma 104% | EKVX NSCLC 103% | SN12C renal 105% | UO-31 renal 81.2% | TK-10 renal 121% | ACHN renal 97.5% | CAKI-1 renal 79% | A498 renal 99.7% | CCRF-CEM leukemia 90.6% | MOLT-4 leukemia 97.1%

Nc1cc(Br)cc2c1[nH]c(=O)c1ccccc12
inactive: HCT-15 colon 110% | HT29 colon 114% | SNB-75 CNS 81.7% | SNB-19 CNS 102% | U251 CNS 90.7% | PC-3 prostate 89.6% | SK-MEL-5 melanoma 96.5% | UACC-62 melanoma 100% | LOX IMVI melanoma 95.5% | SK-MEL-28 melanoma 101% | SK-MEL-2 melanoma 112% | EKVX NSCLC 82% | SN12C renal 88.6% | UO-31 renal 81.4% | TK-10 renal 104% | ACHN renal 102% | CAKI-1 renal 82.5% | A498 renal 92.5% | CCRF-CEM leukemia 93.2% | MOLT-4 leukemia 80.5%

Nc1c(Cl)cc(/C=C2\C=Cc3ccccc32)cc1Cl
inactive: HCT-15 colon 100% | HT29 colon 97.6% | SNB-75 CNS 86.1% | SNB-19 CNS 114% | U251 CNS 108% | PC-3 prostate 90.6% | SK-MEL-5 melanoma 105% | UACC-62 melanoma 106% | LOX IMVI melanoma 89.7% | SK-MEL-28 melanoma 114% | SK-MEL-2 melanoma 120% | EKVX NSCLC 94.2% | SN12C renal 113% | UO-31 renal 95.7% | TK-10 renal 107% | ACHN renal 101% | CAKI-1 renal 110% | A498 renal 97.6% | CCRF-CEM leukemia 106% | MOLT-4 leukemia 98.7%

CC(C)(C)c1ccc(C(=O)N/N=C/c2ccc(O)cc2O)cc1
active: SK-MEL-5 melanoma -46.1% | UACC-62 melanoma 4.25% | LOX IMVI melanoma 2.62% | CCRF-CEM leukemia 9.83%
inactive: HCT-15 colon 14.1% | HT29 colon 26.4% | SNB-75 CNS 37.6% | SNB-19 CNS 28.4% | U251 CNS 19.6% | PC-3 prostate 34.9% | SK-MEL-28 melanoma 27.8% | SK-MEL-2 melanoma 38.3% | EKVX NSCLC 21.5% | SN12C renal 23.3% | UO-31 renal 12.2% | TK-10 renal 40.1% | ACHN renal 15.2% | CAKI-1 renal 15% | A498 renal 13.6% | MOLT-4 leukemia 13.3%

COc1ccc(Oc2ccc(/C=C/C(=O)c3ccc(OC)c(OC)c3)cc2)cc1
inactive: HCT-15 colon 61.5% | HT29 colon 86% | SNB-75 CNS 72.5% | SNB-19 CNS 85.8% | U251 CNS 68.9% | PC-3 prostate 81.6% | SK-MEL-5 melanoma 75.3% | UACC-62 melanoma 67.5% | LOX IMVI melanoma 53.7% | SK-MEL-28 melanoma 93.7% | SK-MEL-2 melanoma 89% | EKVX NSCLC 79.4% | SN12C renal 86.7% | UO-31 renal 70.9% | TK-10 renal 105% | ACHN renal 92.5% | CAKI-1 renal 85.5% | A498 renal 90.3% | CCRF-CEM leukemia 70.3%
active: MOLT-4 leukemia -9.69%
